Parameters in all cases: scale not given: direction of the effect not stated beside the values
Assay [1] deals with Protein translocase subunit SecA (Escherichia coli (strain K12)) (UniProt P10408). Briefly: Assay to Identify E. coli SecA ATPase Inhibitors. Format: functional. To be noted: 30 µM.
The target of assay [2] is T1, Ubiquitin-activating enzyme e1, putative (Leishmania donovani (strain BPK282A1)) (UniProt E9BSI1).
T1 sequence (whole entry): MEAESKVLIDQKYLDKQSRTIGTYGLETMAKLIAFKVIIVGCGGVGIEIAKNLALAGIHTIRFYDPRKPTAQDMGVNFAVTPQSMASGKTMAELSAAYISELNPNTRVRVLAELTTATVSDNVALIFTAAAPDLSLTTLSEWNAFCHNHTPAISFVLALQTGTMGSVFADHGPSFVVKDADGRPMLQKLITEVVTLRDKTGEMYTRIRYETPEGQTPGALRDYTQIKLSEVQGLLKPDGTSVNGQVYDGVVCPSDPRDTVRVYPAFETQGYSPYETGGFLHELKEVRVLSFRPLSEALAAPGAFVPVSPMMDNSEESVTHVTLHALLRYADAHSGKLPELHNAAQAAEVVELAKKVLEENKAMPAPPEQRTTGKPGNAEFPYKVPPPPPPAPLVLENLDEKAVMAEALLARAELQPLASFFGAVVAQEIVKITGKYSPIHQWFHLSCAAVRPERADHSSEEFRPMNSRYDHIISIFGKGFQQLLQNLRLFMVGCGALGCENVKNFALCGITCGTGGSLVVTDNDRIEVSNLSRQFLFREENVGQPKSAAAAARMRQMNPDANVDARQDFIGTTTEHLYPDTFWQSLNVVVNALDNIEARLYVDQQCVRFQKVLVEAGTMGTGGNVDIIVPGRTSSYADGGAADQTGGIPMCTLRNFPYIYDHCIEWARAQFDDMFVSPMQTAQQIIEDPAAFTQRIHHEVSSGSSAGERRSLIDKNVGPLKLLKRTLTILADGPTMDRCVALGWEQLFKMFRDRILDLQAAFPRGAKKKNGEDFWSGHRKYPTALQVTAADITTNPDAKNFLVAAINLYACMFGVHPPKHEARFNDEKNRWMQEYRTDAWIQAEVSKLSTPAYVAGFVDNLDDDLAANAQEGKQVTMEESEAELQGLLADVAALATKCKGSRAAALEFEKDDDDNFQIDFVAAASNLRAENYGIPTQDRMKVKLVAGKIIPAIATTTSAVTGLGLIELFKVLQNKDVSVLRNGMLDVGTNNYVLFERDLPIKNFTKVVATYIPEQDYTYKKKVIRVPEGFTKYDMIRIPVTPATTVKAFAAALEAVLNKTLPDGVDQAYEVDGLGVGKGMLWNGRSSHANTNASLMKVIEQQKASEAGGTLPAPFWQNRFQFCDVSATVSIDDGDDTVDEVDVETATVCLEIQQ
Put plainly: Leishmania donovani Ubiquitin Activating Enzyme (LdE1). Type of assay: functional. Particulars: 30 µM.

Assay [3] concerns the target AMP-activated protein kinase, AMPK (Homo sapiens) (UniProt P54646+O43741+P54619+Q9UGJ0+Q9Y478+Q13131+Q9UGI9). Briefly: AMP-dependent Kinase enzyme assay. An in vitro enzyme assay that detects ADP turnover that is directly proportional to AMPK activity. This uses naive AMPK that is activated during the assay with MK-8722. Type of assay: functional. To be noted: 30 µM.

The target of assay [4] is Sialic acid-binding Ig-like lectin 9 (Homo sapiens) (UniProt Q9Y336). Briefly: Hs-Siglec9 ALPHAscreen SOP 20170721. Particulars: 10 µM. For orientation: Bead proximity is the source of the signal in Alpha formats.
Sialic acid-binding Ig-like lectin 9 (Homo sapiens), sequence (Q9Y336 whole entry): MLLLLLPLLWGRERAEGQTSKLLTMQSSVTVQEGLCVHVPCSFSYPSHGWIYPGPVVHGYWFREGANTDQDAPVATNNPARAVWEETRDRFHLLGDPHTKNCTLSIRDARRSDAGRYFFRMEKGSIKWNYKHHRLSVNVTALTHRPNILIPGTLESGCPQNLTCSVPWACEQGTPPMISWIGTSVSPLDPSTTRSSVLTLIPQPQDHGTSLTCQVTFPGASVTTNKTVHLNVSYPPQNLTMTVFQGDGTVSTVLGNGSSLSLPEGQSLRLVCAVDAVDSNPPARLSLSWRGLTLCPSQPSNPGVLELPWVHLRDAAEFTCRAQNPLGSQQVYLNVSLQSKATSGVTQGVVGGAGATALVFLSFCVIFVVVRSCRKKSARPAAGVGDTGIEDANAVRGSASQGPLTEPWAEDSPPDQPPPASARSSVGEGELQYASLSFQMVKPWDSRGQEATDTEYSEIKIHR
The next assay has as its system Trypanosoma cruzi. Put plainly: Trypanosoma cruzi phosphomannomutase and mannose-1-phosphate guanylyltransferase assay. Particulars: 10 µM. Format: functional.
Assay [5] has as its target T2, Arginase-2, mitochondrial (Homo sapiens) (UniProt P78540).
T2 sequence (whole entry): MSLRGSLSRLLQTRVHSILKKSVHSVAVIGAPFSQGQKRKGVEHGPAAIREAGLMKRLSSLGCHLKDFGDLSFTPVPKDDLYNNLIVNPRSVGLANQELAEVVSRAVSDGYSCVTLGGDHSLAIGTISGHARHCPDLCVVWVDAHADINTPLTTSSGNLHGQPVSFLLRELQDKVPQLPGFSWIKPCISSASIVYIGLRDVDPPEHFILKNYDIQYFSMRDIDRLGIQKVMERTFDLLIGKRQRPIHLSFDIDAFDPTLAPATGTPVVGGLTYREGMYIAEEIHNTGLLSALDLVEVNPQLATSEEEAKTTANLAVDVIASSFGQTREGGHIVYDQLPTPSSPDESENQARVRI
Put plainly: in vitro enzyme assay to detect the production of urea directly proportional to the activity of Arginase II. Also: in the data most compounds retested in dose-response had high values. Format: functional. Particulars: 33.3 µM.

The target of assay [6] is T3, Proteasome subunit beta (Trypanosoma cruzi) (UniProt O96673).
T3 sequence (whole entry): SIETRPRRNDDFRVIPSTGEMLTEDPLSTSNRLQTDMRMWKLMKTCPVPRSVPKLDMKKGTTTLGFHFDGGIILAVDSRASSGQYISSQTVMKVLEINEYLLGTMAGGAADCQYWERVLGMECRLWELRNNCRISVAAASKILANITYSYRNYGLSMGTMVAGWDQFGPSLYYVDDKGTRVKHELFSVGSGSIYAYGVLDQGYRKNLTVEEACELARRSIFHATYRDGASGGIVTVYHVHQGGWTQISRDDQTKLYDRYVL
Briefly: Trypanosoma cruzi proteasome chymotrypsin-like activity (TcProtChymo) assay. Also: in the data most compounds retested in dose-response had high values. Type of assay: functional. Particulars: 9.37 µM.

For another assay, the species on record is Homo sapiens. Put plainly: To identify inhibition of the IFN signalling (Jak-Stat) pathway via expression of an eGFP reporter gene under the control of an IFN-stimulated response element (ISRE) containing MxA promoter. Type of assay: functional. To be noted: 30 µM. (In a reporter assay the amount or activity of a reporter protein is the signal.)
The target in assay [7] is T4, Tyrosyl-tRNA synthetase, putative (Trypanosoma cruzi (strain CL Brener)) (UniProt Q4DSP6).
T4 sequence (whole entry): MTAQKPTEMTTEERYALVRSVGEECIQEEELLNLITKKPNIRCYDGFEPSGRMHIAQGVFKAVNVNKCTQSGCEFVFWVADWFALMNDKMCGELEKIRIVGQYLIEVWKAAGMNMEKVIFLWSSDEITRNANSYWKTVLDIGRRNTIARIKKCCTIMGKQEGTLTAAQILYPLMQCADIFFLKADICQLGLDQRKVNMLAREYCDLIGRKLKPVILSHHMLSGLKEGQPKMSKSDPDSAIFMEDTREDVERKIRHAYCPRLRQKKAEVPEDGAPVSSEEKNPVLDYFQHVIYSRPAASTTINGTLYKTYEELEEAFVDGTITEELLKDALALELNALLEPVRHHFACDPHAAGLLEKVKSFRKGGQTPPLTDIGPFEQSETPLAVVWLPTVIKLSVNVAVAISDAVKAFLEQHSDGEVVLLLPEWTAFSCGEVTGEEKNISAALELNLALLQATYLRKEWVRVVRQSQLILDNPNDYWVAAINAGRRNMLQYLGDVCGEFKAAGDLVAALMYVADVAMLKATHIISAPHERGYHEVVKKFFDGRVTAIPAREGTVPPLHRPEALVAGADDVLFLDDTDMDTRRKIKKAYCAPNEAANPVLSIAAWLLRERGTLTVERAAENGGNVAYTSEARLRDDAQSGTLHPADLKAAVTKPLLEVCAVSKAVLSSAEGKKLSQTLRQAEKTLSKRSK
Briefly: Trypanosoma cruzi tyrosyl tRNA synthetase (TcYRS) _High Tyrosine SOP. Also: in the data most compounds retested in dose-response had high values. Format: functional. To be noted: 30 µM.

Assay [8] concerns the target T4, Tyrosyl-tRNA synthetase, putative (Trypanosoma cruzi (strain CL Brener)). Briefly: Trypanosoma cruzi tyrosyl tRNA synthetase (TcYRS) SOP. Format: functional. To be noted: 30 µM.
Assay [9] concerns the target Chromo domain-containing protein 1 (Saccharomyces cerevisiae (strain ATCC 204508 / S288c) (Baker's yeast)) (UniProt P32657). Put plainly: ScCHD-1 Enzyme Inhibition Assay. Also: in the data most compounds retested in dose-response had high values. Particulars: 30 µM. Type of assay: functional.

For some of these results: Measured potencies and affinities stand elsewhere.

Chromo domain-containing protein 1 (Saccharomyces cerevisiae (strain ATCC 204508 / S288c) (Baker's yeast)), sequence (P32657 whole entry, the tested form may be a part): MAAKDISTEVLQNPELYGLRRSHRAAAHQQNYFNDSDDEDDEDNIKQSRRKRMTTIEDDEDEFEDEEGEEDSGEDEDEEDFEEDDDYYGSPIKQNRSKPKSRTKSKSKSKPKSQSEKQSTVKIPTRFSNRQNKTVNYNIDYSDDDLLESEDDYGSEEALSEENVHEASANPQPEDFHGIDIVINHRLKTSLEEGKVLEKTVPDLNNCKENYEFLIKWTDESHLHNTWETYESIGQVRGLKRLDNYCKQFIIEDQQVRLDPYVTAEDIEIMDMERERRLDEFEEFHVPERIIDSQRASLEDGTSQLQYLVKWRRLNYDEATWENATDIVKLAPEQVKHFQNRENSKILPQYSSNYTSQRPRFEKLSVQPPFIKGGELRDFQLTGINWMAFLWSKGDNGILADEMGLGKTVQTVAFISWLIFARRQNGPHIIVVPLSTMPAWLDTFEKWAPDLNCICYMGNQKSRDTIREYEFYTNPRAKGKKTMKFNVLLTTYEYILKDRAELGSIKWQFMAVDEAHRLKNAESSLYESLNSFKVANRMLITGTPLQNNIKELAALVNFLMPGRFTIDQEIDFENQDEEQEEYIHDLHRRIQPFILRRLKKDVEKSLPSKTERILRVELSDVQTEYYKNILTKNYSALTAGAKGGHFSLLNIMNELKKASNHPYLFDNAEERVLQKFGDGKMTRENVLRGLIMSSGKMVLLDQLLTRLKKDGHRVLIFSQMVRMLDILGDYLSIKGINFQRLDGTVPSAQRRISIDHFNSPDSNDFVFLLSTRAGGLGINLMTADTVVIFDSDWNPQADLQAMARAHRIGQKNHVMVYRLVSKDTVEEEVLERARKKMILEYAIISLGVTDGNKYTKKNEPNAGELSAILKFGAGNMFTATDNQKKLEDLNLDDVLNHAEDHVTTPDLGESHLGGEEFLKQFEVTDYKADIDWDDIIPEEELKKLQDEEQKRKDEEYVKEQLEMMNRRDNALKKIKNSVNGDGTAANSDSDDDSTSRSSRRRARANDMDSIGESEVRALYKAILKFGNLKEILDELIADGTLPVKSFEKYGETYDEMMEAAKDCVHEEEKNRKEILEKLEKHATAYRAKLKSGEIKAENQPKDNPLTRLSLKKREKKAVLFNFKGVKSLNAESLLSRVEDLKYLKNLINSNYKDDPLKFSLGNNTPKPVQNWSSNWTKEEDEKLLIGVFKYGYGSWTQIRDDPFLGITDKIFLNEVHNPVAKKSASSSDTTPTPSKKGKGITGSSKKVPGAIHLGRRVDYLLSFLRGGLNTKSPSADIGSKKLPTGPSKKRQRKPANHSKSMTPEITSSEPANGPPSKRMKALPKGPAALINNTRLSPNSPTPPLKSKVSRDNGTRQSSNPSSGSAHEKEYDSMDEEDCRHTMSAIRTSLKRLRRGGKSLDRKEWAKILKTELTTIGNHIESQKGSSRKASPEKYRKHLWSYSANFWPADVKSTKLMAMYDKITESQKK
Protein translocase subunit SecA (Escherichia coli (strain K12)), sequence (P10408 whole entry): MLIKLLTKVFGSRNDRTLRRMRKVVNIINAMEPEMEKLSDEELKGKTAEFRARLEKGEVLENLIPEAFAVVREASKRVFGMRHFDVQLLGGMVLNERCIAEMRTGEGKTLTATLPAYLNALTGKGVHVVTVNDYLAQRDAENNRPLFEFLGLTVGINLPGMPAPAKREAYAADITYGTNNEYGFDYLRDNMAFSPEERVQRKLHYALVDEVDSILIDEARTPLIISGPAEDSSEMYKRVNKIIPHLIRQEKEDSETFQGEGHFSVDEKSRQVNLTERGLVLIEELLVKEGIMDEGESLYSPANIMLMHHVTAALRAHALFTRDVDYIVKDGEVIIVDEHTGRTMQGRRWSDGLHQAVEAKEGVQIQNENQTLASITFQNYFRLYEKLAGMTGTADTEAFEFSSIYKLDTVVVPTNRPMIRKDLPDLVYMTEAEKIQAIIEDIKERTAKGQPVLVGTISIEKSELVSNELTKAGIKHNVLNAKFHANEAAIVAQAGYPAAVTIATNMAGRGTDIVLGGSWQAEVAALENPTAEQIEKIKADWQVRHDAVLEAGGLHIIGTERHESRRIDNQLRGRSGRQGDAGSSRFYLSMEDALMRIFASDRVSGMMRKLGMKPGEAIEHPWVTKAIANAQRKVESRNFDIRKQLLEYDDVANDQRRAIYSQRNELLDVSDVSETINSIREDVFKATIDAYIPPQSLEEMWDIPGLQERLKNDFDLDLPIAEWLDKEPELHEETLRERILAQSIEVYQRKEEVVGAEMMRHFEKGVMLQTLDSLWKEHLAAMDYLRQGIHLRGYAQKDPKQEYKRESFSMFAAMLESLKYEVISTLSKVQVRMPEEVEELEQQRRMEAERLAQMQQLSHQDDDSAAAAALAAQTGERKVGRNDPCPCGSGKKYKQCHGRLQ

`Cc1cccc(C2(CNC(=O)CCN3C(=O)CCC3=O)CCCC2)c1`: the Percent Effect in assay [1] was -5.2%; in assay [2], 10.1%; in assay [3], 1.38%; in [4], 0.402%; in the assay on Trypanosoma cruzi, 5.95%; in [5], -4.56%. For the same compound, the Percent Effect in assay [6] is 3.36%; in the assay listed under Homo sapiens, 8.93%; in assay [7], 9.36%; in assay [8] it was 13.9%; in [9] it was -5.07%.

For the compound `Cc1ccc(C)c(CNC(=O)NC(C)(C(=O)O)c2ccco2)c1` (stereo not drawn), the Percent Effect in [1] is -5.53%; in assay [2] it was 21.1%; in assay [3], -0.592%; in assay [4], 12.2%; in the assay with Trypanosoma cruzi, 8.12%; in assay [5] it was -5.75%. In addition, the Percent Effect was 5.33% in [6]; 5.04% in the assay listed under Homo sapiens; 5.42% in assay [7]; 16.1% in [8]; -4.02% in [9].

`Cc1ccc(-c2nc(CN3CCN(S(=O)(=O)N(C)C)CC3)cs2)o1`: the Percent Effect in assay [1] was 1.85%; in assay [2], 3.8%; in assay [3], 3.49%; in assay [4], -3.53%; in the assay on Trypanosoma cruzi it was -3.79%; in assay [5], 1.94%. Moreover, the Percent Effect was 20.9% in [6]; 43.8% in the assay listed under Homo sapiens; 8.33% in [7]; 12.7% in assay [8]; -19.4% in assay [9].

Take `CCc1ccc(C(=O)N2CCCC(n3cncn3)C2)o1` (stereo not drawn): the Percent Effect is -10.1% in assay [1]; -4.17% in assay [2]; -1.09% in assay [3]; -2.11% in assay [4]; -2.82% in the assay with Trypanosoma cruzi; -2.21% in assay [5]. The Percent Effect in assay [6] was 7.37%; in the assay filed under Homo sapiens, 4.2%; in assay [7] it was 3.16%; in [8], -2.56%; in assay [9], 3.19%.

Consider `Cc1cnc(CN2CCC(N(C)Cc3nnc(C4CC4)n3C)C2)cn1` (stereo not drawn), for which the Percent Effect was -4.85% in assay [1]; 0% in [2]; 1.39% in assay [3]; -3.06% in assay [4]; -0.0978% with Trypanosoma cruzi; 2.73% in assay [5]. The Percent Effect in assay [6] was 8.67%; in the assay filed under Homo sapiens, -19.5%; in assay [7], 6.45%; in assay [8], 8.64%; in assay [9] it was -2.52%.

For `CNC(=O)N1CCc2cc(C(=O)N(C)C)c(NCC3CC3)nc2CC1`, the Percent Effect was -4.82% in assay [1]; 8.11% in assay [2]; -2.71% in assay [3]; 2.07% in assay [4]; -4.4% in the assay on Trypanosoma cruzi; -0.248% in [5]. The Percent Effect is 10.7% in [6]; 18.6% in the assay filed under Homo sapiens; 6.45% in [7]; 16.1% in assay [8]; -1.72% in [9].

Take `CCc1cc(N2CCSCC2)n2nc(C)c(C)c2n1`: the Percent Effect is -2.37% in [1]; 5.33% in [2]; 2.1% in assay [3]; 4.26% in assay [4]; -4.97% with Trypanosoma cruzi; 1.04% in [5]. The Percent Effect is 26.7% in assay [6]; 15.8% in the assay listed under Homo sapiens; -2.73% in assay [7]; 6.17% in assay [8]; -6.13% in assay [9].

With `Cc1cc(C)c(OCC(=O)NS(=O)(=O)c2cccnc2)c(C)c1`, the Percent Effect in assay [1] was -3.5%; in assay [2] it was 21.1%; in assay [3], -5.54%; in [4] it was 1.96%; with Trypanosoma cruzi, 3.95%; in assay [5], -0.766%. Also, the Percent Effect in [6] was 16%; in the assay filed under Homo sapiens, 6.77%; in assay [7] it was 10.3%; in assay [8], 24.4%; in assay [9], -14%.

These data come from ChEMBL document CHEMBL3988442, “University of Dundee, Small-Polar-MMV Screening Library” (2021).
